Test in all cases: NCI-60 one-dose screen, 48 h (100 = growth as untreated, 0 = no growth, -100 = all killed)
Common to all, as to details: 10 µM

The test system of assay [1] is HCT-15 colon.
Assay [2] relates to HT29 colon.
Assay [3] deals with SNB-75 CNS.
In assay [4] the test system is SNB-19 CNS.
For assay [5], the system named is U251 CNS.
For assay [6], the system named is PC-3 prostate.
For assay [7], the system named is SK-MEL-5 melanoma.
In assay [8] the test system is UACC-62 melanoma.
Assay [9] relates to LOX IMVI melanoma.
In assay [10] the test system is SK-MEL-28 melanoma.
The subject of assay [11] is SK-MEL-2 melanoma.
In assay [12] the test system is SN12C renal.
Assay [13] relates to UO-31 renal.
The subject of assay [14] is TK-10 renal.
Assay [15] has as its system ACHN renal.
In assay [16] the test system is CAKI-1 renal.
Assay [17] has as its system A498 renal.
The test system of assay [18] is CCRF-CEM leukemia.
Assay [19] deals with MOLT-4 leukemia.

This is an account of results in PubChem BioAssay (NCI).

Compounds without any hit were thinned out: in the full panel of roughly 83,000, 20% have a hit.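 Percent growth is the endpoint: 0 to 100 indicates growth inhibition (40 means 60% inhibition), 0 means no net growth, and negative values indicate cell death.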 A number with no mark means an inactive call. Calls of active or inactive are those of the source. Rule for the calls: active = growth percent below 10; inactive = the rest.

With `O=C(Nc1cccc(F)c1)Nc1cccc(Cl)c1`, the growth in assay [1] was 82.9%; in assay [2], 90.9%; in assay [3], 89.1%; in [4], 99.9%; in assay [5], 90.5%; in assay [6], 65.5%. Also, the growth in assay [7] is 91.5%; in [8], 77.1%; in [9] it was 106%; in assay [10], 98.9%; in assay [11], 101%; in [12] it was 87.4%. The growth was 87.1% in assay [13]; 116% in assay [14]; 88.1% in [15]; 88.8% in assay [16]; 36.7% in assay [17]; 84.4% in [18]. The growth in assay [19] is 4.94% (active).

Take `COc1cc(-c2nc3cc(Cl)c(Cl)cc3[nH]2)ccc1OCC(=O)NN`: the growth in assay [1] was 65.2%; in [2] it was 98%; in assay [3], 106%; in assay [4], 93%; in assay [5], 91.2%; in [6], 73.8%. Also, the growth was 91% in assay [7]; 27.5% in [8]; 28.5% in assay [9]; 96.4% in [10]; 95.9% in assay [11]; 78.7% in assay [12]. Besides, the growth in assay [13] was 71.1%; in assay [14], 126%; in assay [15], 72.6%; in [16], 41%; in assay [17], 83.1%; in assay [18] it was 59.8%. Moreover, the growth in assay [19] was 67.8%.

For the molecule `Fc1ccc(-c2cc(C(Cl)Cl)no2)cc1`, the growth in [1] was 96.9%; in assay [2], 114%; in [3] it was 72.4%; in assay [4], 94.7%; in assay [5], 108%; in assay [6] it was 93%. Also, the growth is 94.3% in [7]; 92.8% in assay [8]; 101% in [9]; 109% in assay [10]; 116% in assay [11]; 97.6% in assay [12]. Also, the growth in [13] is 78.7%; in assay [14] it was 131%; in assay [15], 102%; in assay [16], 84.9%; in [17], 99.3%; in assay [18], 93.1%. Moreover, in [19], the growth is 108%.

As for `Nc1ccc(C2=CC(c3ccc(Cl)cc3)N3C=CSC3=N2)cc1` (centres undefined), the growth in [1] is -57.7% (active); in [2], -42.9% (active); in assay [3], -15.6% (active); in [4] it was -65.2% (active); in [5], -83.5% (active); in assay [6], -28.1% (active). Further, the growth in assay [7] was -97.6% (active); in assay [8], -67.1% (active); in [9], -83.3% (active); in assay [10], -89.7% (active); in assay [11], -49.9% (active); in [12] it was -45.2% (active). Moreover, the growth in [13] is -96% (active); in [14], -30.1% (active); in [15] it was -100% (active); in assay [16], -19.5% (active); in [17], -93.5% (active); in assay [18], -22.1% (active). In addition, the growth in assay [19] is -11% (active).

As to `COc1ccc2nc(-c3ccccc3)cc(C(C)=O)c2c1`, the growth in [1] is 94.9%; in assay [2], 93.6%; in assay [3], 79.7%; in assay [4] it was 101%; in assay [5] it was 99.1%; in assay [6], 84.4%. Moreover, the growth in assay [7] was 98.5%; in [8], 91.1%; in assay [9], 92.2%; in [10], 108%; in assay [11], 96.6%; in assay [12], 94.9%. Moreover, the growth in assay [13] is 73.8%; in assay [14], 89.7%; in assay [15], 97.7%; in assay [16], 87.9%; in assay [17] it was 74.8%; in [18] it was 91.2%. The growth in [19] was 73.1%.

For `O=C(Nc1cccc(C(F)(F)F)c1)C(Cl)Cl`, the growth in assay [1] was 94%; in [2] it was 92.2%; in assay [3], 91.3%; in assay [4], 99%; in [5], 102%; in assay [6] it was 95.1%. Also, the growth is 103% in assay [7]; 105% in assay [8]; 101% in assay [9]; 104% in assay [10]; 97.4% in assay [11]; 105% in assay [12]. Besides, the growth in [13] was 80.6%; in assay [15], 103%; in assay [16], 105%; in assay [17], 101%; in assay [18], 98.8%.

Take `O=C(C=P(c1ccccc1)(c1ccccc1)c1ccccc1)c1ccc(Br)cc1`: the growth in assay [1] is 95.2%; in assay [2] it was 79.1%; in assay [3] it was 90.9%; in [4] it was 98.6%; in assay [5] it was 97.1%; in [6], 41.7%. Further, the growth in [7] is 96.6%; in assay [8], 67.5%; in [9], 73.4%; in [10], 109%; in assay [11] it was 94.3%; in [12], 96.5%. In addition, the growth in assay [13] is 53.7%; in assay [14], 95%; in [15] it was 78.7%; in assay [16], 84.3%; in assay [17], 64.3%; in assay [18], 55%. In addition, the growth in [19] was 0.436% (active).

On to `O=C(COCc1c(-c2ccccc2)no[n+]1[O-])Nc1nc(-c2ccc(Cl)cc2)cs1`, for which the growth was 103% in [1]; 105% in assay [2]; 98.6% in [3]; 107% in assay [4]; 103% in [5]; 95.7% in [6]. The growth in [7] is 95.6%; in assay [8], 99.6%; in [9], 95.8%; in [10] it was 111%; in assay [11] it was 105%; in assay [12], 100%. Moreover, the growth in [13] is 80.8%; in [14], 113%; in assay [15], 112%; in [16], 105%; in assay [18], 90.5%; in assay [19] it was 102%.
